According to PubChem BioAssay (NCI):
The panel holds about 83,000 compounds, 20% with a hit somewhere; the sample as a whole holds those more often.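 Method: cells in 96-well plates; compound added at one concentration; 48 h incubation; percent growth measured; values under 10 scored active.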 Unmarked numbers belong to inactive results. The source made the active and inactive calls.

Each compound was assayed on U251 CNS (assay: NCI-60 one-dose screen, 48 h (100 = growth as untreated, 0 = no growth, -100 = all killed)). Details: 10 µM unless noted.

SMILES	growth
O=C(CSc1nccc(=O)[nH]1)Nc1ccc(-c2nc3ccccc3[nH]2)cc1	106%
N[C@@H](Cc1cn(-c2ccnc3ccccc23)nn1)C(=O)O	101%
CCOC(=O)c1c(Nc2ccccc2)nn2c(N)c(C#N)c(-c3ccc(F)cc3)nc12	88.7%
O=C(N/N=C/c1ccc([N+](=O)[O-])o1)c1[nH]c2ccc(Br)cc2c1-c1ccccc1	13.3%
CN(C)CCCNc1c2ccc(Cl)cc2nc2c1oc1ccc(Cl)cc12	-50.9% (active)
Cc1c(NC(=O)CSc2nc3sc4c(c3c(=O)n2-c2ccc(Cl)cc2)CCCC4)c(=O)n(-c2ccccc2)n1C	104%
CC(C)(C)Nc1nc2c(OCCc3ccccc3)cccn2c1-c1ccc(Cl)cc1	11.9%
CN(C)CCCNc1c2ccc(Cl)cc2nc2c1oc1ccccc12	18.8%
COc1ccccc1C(=O)CSc1nc(Nc2ccc(S(N)(=O)=O)cc2)c2ccccc2n1	93%
COc1ccccc1/C=C/C=N/NC1=NC2C(S1)N(C)C(=O)N2C (stereo unspecified)	25.1%
COc1cccc(N2CCN(c3ncnc4c3[nH]c3ccc(F)cc34)C[C@@H]2C)c1	-31.5% (active)
O=C(CSc1nnc(-c2ccc3nc(-c4ccc(Cl)cc4)[nH]c3c2)o1)Nc1ccc(C(=O)/C=C/c2ccc(Cl)cc2)cc1	82.2%
Cc1nc2cnc(N)c(C#Cc3cncc(C(=O)Nc4ccc(Cl)c(C(F)(F)F)c4)c3)c2nc1C	77.4%
Cc1ccc(C(=O)Nc2cccc(C(F)(F)F)c2)cc1Nc1nc(-c2cnccn2)nc2c1cnn2C	82.1%
CC(=O)Oc1ccccc1C(=O)Nc1cc(C(C)C)ccc1C	10.1%
COc1ccc(/C=N/NC(=O)c2[nH]c3ccc(Br)cc3c2-c2ccccc2)s1	30.2%
O=C(CN1C(=O)/C(=C/c2ccccc2)SC1=S)N1CCOCC1	102%
COc1ccc(-c2nc3ccc(-c4nnc(SCC(=O)Nc5ccc(C(=O)/C=C/c6ccc(Cl)cc6)cc5)o4)cc3[nH]2)cc1OC	100%
CN1C(=S)N(C)C2C1NN=C1SC(c3ccccc3)=CC(=O)N12 (stereo unspecified)	95.1%

SMILES	growth
CN(C)c1ccc(/C=C2\Cc3c(F)ccc(Br)c3C2=O)cc1	91.6%
CN(C)S(=O)(=O)c1oc(-c2ccccc2)nc1C#N	88.8%
CC(C)(C)OC(=O)N1C(=O)c2c(c3c4ccccc4[nH]c3c3ccc4ccccc4c23)C1=O	58.8%
Cc1[nH]nc2ncc(C#Cc3cncc(C(=O)Nc4ccc(CN5CCN(C)CC5)c(C(F)(F)F)c4)c3)cc12	40.5%
C#Cc1nc(C2=C(C)C(=N\O)/C(=N/O)C2)cs1	103%
O=c1[nH]c2ccccc2cc1CSc1ccccc1Nc1nccc(-c2ccc(C(F)(F)F)cc2)n1	47.5%
COC1CCN(Cc2ccc3c(NNC(=O)c4cnccn4)nc4cc(F)ccc4n23)C1 (stereo unspecified)	12.8%
O=C(CN1CCOCC1)NNc1ncnc2ccccc12	85.3%
Cn1c(SCC(=O)Nc2ccc(-c3nc4ccc([N+](=O)[O-])cc4[nH]3)cc2)nc2ccccc2c1=O	92%
O=C(CSc1nc2sc3c(c2c(=O)n1-c1ccc(Cl)cc1)CCCC3)N/N=C/c1ccc(F)cc1	67.1%
O=c1/c(=C\c2ccc(-c3ccccc3)o2)sc2nc(-c3ccccc3)nn12	98.8%
COC(=O)C1CCCN(S(=O)(=O)/N=C2\NC(=O)NC2=C(Cl)Cl)C1 (stereo unspecified)	95.3%
Clc1ccc2c(NCCCN3CCOCC3)c3oc4ccc(Cl)cc4c3nc2c1	44.1%
N#Cc1nc(-c2ccccc2)oc1N1CC[C@@H](CO)C1	103%
O=C(c1ccc(O)cc1)C1[C@H](c2ccc(Cl)cc2)[C@@H](c2ccccc2)NC12C(=O)Nc1ccc(Cl)cc12 (stereo partly specified)	29.6%
COc1cccc(OC)c1-c1nnn(C)c1C(=S)N1CCN(c2ccc([N+](=O)[O-])cc2Cl)CC1	97.9%
CCCC(=O)NC(c1cccc(N(C)C)c1)c1cc(C)c2cccnc2c1O (stereo unspecified)	55.5%
CC(=O)Oc1ccccc1C(=O)Nc1ccc(C(=O)/C=C/c2ccncc2)cc1	21.1%
C#Cc1nc(C2=C(C)C(OC(=O)CCC(=O)O)CC2)cs1 (stereo unspecified)	106%

These compounds were tested on PC-3 prostate in the same assay as above. Details: 10 µM unless noted.

SMILES	growth
O=C(CSc1nccc(=O)[nH]1)Nc1ccc(-c2nc3ccccc3[nH]2)cc1	92.6%
N[C@@H](Cc1cn(-c2ccnc3ccccc23)nn1)C(=O)O	96.2%
CCOC(=O)c1c(Nc2ccccc2)nn2c(N)c(C#N)c(-c3ccc(F)cc3)nc12	80.3%
O=C(N/N=C/c1ccc([N+](=O)[O-])o1)c1[nH]c2ccc(Br)cc2c1-c1ccccc1	16.2%
CN(C)CCCNc1c2ccc(Cl)cc2nc2c1oc1ccc(Cl)cc12	-24.1% (active)
Cc1c(NC(=O)CSc2nc3sc4c(c3c(=O)n2-c2ccc(Cl)cc2)CCCC4)c(=O)n(-c2ccccc2)n1C	94.4%
CC(C)(C)Nc1nc2c(OCCc3ccccc3)cccn2c1-c1ccc(Cl)cc1	3.08% (active)
CN(C)CCCNc1c2ccc(Cl)cc2nc2c1oc1ccccc12	13.7%
COc1ccccc1C(=O)CSc1nc(Nc2ccc(S(N)(=O)=O)cc2)c2ccccc2n1	92.6%
COc1ccccc1/C=C/C=N/NC1=NC2C(S1)N(C)C(=O)N2C (stereo unspecified)	30.2%
COc1cccc(N2CCN(c3ncnc4c3[nH]c3ccc(F)cc34)C[C@@H]2C)c1	-42.3% (active)
O=C(CSc1nnc(-c2ccc3nc(-c4ccc(Cl)cc4)[nH]c3c2)o1)Nc1ccc(C(=O)/C=C/c2ccc(Cl)cc2)cc1	87.7%
Cc1nc2cnc(N)c(C#Cc3cncc(C(=O)Nc4ccc(Cl)c(C(F)(F)F)c4)c3)c2nc1C	85.3%
Cc1ccc(C(=O)Nc2cccc(C(F)(F)F)c2)cc1Nc1nc(-c2cnccn2)nc2c1cnn2C	90.1%
CC(=O)Oc1ccccc1C(=O)Nc1cc(C(C)C)ccc1C	22.1%
COc1ccc(/C=N/NC(=O)c2[nH]c3ccc(Br)cc3c2-c2ccccc2)s1	30.9%
O=C(CN1C(=O)/C(=C/c2ccccc2)SC1=S)N1CCOCC1	108%
COc1ccc(-c2nc3ccc(-c4nnc(SCC(=O)Nc5ccc(C(=O)/C=C/c6ccc(Cl)cc6)cc5)o4)cc3[nH]2)cc1OC	97.7%
CN1C(=S)N(C)C2C1NN=C1SC(c3ccccc3)=CC(=O)N12 (stereo unspecified)	87.5%

SMILES	growth
CN(C)c1ccc(/C=C2\Cc3c(F)ccc(Br)c3C2=O)cc1	92%
CN(C)S(=O)(=O)c1oc(-c2ccccc2)nc1C#N	88.7%
CC(C)(C)OC(=O)N1C(=O)c2c(c3c4ccccc4[nH]c3c3ccc4ccccc4c23)C1=O	42.8%
Cc1[nH]nc2ncc(C#Cc3cncc(C(=O)Nc4ccc(CN5CCN(C)CC5)c(C(F)(F)F)c4)c3)cc12	48.8%
C#Cc1nc(C2=C(C)C(=N\O)/C(=N/O)C2)cs1	90.6%
O=c1[nH]c2ccccc2cc1CSc1ccccc1Nc1nccc(-c2ccc(C(F)(F)F)cc2)n1	56.6%
COC1CCN(Cc2ccc3c(NNC(=O)c4cnccn4)nc4cc(F)ccc4n23)C1 (stereo unspecified)	40.9%
O=C(CN1CCOCC1)NNc1ncnc2ccccc12	78.3%
Cn1c(SCC(=O)Nc2ccc(-c3nc4ccc([N+](=O)[O-])cc4[nH]3)cc2)nc2ccccc2c1=O	68.7%
O=C(CSc1nc2sc3c(c2c(=O)n1-c1ccc(Cl)cc1)CCCC3)N/N=C/c1ccc(F)cc1	87.1%
O=c1/c(=C\c2ccc(-c3ccccc3)o2)sc2nc(-c3ccccc3)nn12	95.7%
COC(=O)C1CCCN(S(=O)(=O)/N=C2\NC(=O)NC2=C(Cl)Cl)C1 (stereo unspecified)	101%
Clc1ccc2c(NCCCN3CCOCC3)c3oc4ccc(Cl)cc4c3nc2c1	60.8%
N#Cc1nc(-c2ccccc2)oc1N1CC[C@@H](CO)C1	92.2%
O=C(c1ccc(O)cc1)C1[C@H](c2ccc(Cl)cc2)[C@@H](c2ccccc2)NC12C(=O)Nc1ccc(Cl)cc12 (stereo partly specified)	24.6%
COc1cccc(OC)c1-c1nnn(C)c1C(=S)N1CCN(c2ccc([N+](=O)[O-])cc2Cl)CC1	54%
CCCC(=O)NC(c1cccc(N(C)C)c1)c1cc(C)c2cccnc2c1O (stereo unspecified)	50.1%
CC(=O)Oc1ccccc1C(=O)Nc1ccc(C(=O)/C=C/c2ccncc2)cc1	70.4%
C#Cc1nc(C2=C(C)C(OC(=O)CCC(=O)O)CC2)cs1 (stereo unspecified)	102%
